An excerpt weighted towards active compounds, which were near 4.5% of everything screened.
Mdm2 MdmX PPI: inhibitors of human Mdm2/MdmX interaction. SaOS-2 split-luciferase Mdm2/MdmX complementation, luminescence. inhibition, % at 8 µM. actives 3% (n = 330,000);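 active means inhibition of at least 50% at 8 µM in the primary screen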
Target sequence (O15151 whole entry, looked up): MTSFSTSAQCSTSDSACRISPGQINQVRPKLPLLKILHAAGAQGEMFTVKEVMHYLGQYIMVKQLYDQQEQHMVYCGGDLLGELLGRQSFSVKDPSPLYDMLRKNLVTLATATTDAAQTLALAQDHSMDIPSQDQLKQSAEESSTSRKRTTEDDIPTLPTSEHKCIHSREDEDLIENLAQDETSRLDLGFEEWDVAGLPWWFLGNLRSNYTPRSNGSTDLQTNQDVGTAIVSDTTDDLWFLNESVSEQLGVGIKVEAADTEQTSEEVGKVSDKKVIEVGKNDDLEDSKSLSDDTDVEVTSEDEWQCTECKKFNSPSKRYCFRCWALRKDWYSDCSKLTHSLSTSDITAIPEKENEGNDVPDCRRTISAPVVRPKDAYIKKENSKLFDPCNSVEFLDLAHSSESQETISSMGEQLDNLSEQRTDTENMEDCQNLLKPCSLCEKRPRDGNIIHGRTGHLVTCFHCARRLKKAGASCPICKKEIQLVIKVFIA
Target sequence (Q00987 whole entry, looked up): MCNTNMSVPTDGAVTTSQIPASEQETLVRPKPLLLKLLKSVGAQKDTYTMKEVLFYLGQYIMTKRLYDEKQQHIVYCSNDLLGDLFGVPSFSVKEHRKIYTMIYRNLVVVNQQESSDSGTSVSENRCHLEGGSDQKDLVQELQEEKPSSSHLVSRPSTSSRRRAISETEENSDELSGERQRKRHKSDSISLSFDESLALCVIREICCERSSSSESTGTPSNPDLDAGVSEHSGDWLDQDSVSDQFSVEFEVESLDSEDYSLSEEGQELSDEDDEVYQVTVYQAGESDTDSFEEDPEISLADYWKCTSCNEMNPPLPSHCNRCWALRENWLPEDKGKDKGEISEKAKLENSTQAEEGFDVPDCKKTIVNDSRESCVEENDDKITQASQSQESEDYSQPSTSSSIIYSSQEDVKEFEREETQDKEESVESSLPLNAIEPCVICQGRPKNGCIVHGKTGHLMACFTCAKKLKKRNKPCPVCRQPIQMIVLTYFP
Gli-Sufu block: antagonists of Gli-Sufu signaling; Sufu-KO-LIGHT fibroblasts, Gli luciferase reporter luminescence; inhibition, % at 5 µM; actives 0.74% (n = 340,000); AID 588413;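 active means inhibition above about 55%, limit read from the data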;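 further: 0% = DMSO-treated cells and 100% = wells with medium but no cells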
697 NFkB inh: lowers PMA/ionomycin-induced NF-kB signal in 697 B cells; 697 B-cell NF-kB luciferase reporter, 16 h; inhibition, % at 4 µM; actives 0.33% (n = 330,000); AID 435022; in the data active means inhibition above about 35%
CSC inhib: blocks cancer stem cells; cancer stem cell-like cells viability, luminescence; inhibition, % at 7.5 µM; actives 1.1% (n = 300,000); AID 2717; in the data active means inhibition above about 75%; inconclusive means no clear call, values can overlap the other calls; tested in HMLE shEcad cells
Jurkat NFkB inh: inhibitors of the PMA/ionomycin-induced NF-kB reporter in Jurkat cells; inhibition, % at 4 µM; actives 0.53% (n = 330,000); PMA/ionomycin-induced NF-kB luciferase reporter, luminescence; in the data active means inhibition above about 50%
aSyn UTR inh: MLPCN primary screen, SNCA 5' untranslated region; alpha-synuclein 5'UTR reporter, inhibitor activity; inhibition, % (tested at 7.5 µM); actives 0.82% (n = 300,000); AID 1813; in the data active means inhibition above about 60%; inconclusive means no clear call, values can overlap the other calls;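 further: H4 neuroglioblastoma cells stably carrying SNCA 5'UTR luciferase fusion; 0% = DMSO wells and 100% = positive control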
Gli-Sufu confirm: confirmation of Gli-SUFU pathway antagonists; shares compounds with Gli-Sufu block; Sufu-KO-LIGHT cells, Gli luciferase reporter, luminescence; inhibition, % at 5 µM; actives 40% (n = 2,500); AID 602428;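 active means mean inhibition at 5 µM reaching about 45%, limit read from the data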;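 further: plate controls were DMSO-treated cells for no effect and wells lacking cells for full effect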
Gli cytotox: cytotoxic in Gli-SUFU antagonist counter-screen. shares compounds with Gli-Sufu block. actives 32% (n = 2,500). Sufu-KO-LIGHT cells cytotoxicity, ATP luminescence. cytotoxicity, % at 5 µM;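 active means mean cytotoxicity at 5 µM above about 25%, limit read from the data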;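 further: cells exposed to compound overnight for roughly 16 to 18 hours; plate controls were DMSO wells with cells for no effect and medium without cells for full effect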
Wnt3a counter: counter-screen for Gli-SUFU antagonists: Wnt3a reporter inhibition. shares compounds with Gli-Sufu block. Wnt-LIGHT cells, Wnt3a-driven luciferase reporter, luminescence. inhibition, % at 6.25 µM. actives 20% (n = 2,500). AID 651995;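 active means mean inhibition above about 25%, limit read from the data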
An asterisk follows results filed as active; ? = inconclusive; / = not tested or not shown.

SMILES	Mdm2 MdmX PPI	Gli-Sufu block	697 NFkB inh	CSC inhib	Jurkat NFkB inh	aSyn UTR inh	Gli-Sufu confirm	Gli cytotox	Wnt3a counter
CCCCCN1CSC(=S)N(Cc2ccccc2)C1	14	21	18	/	-6	13	/	/	/
O=C(Cn1nnc(-c2ccccc2)n1)c1ccccc1	0	57*	-5	/	-16	2	-2	4	5
O=C1C(Cl)=C(N2CCCCC2)C(=O)N1c1ccccc1Cl	-14	60*	4	-20	-5	13	20	19	1
COC(=O)c1ccc(CN2CCN(CC=C(C)C)C(CCO)C2)cc1 (centres undefined)	23	9	-56	6	-21	25	/	/	/
C/C(=N\Nc1cc(N2CCCCC2)nc(C)n1)c1ccc(Br)cc1	39	79*	-50	105*	14	-4	52*	45*	22
CC1(C)Cc2cccc(OCC(=O)Nc3cccnc3Cl)c2O1	6	-11	-5	0	17	34	/	/	/
O=C(COc1ccc(C(=O)O)cc1)Nc1cccc(C(F)(F)F)c1	17	31	-22	/	-3	-10	/	/	/
CC(C)c1ccc2c(c1)[C@H]1OCC[C@H]1[C@@H](c1cccs1)N2	/	15	/	50	/	14	/	/	/
CNC(=O)C(=O)Nc1cc2c3c(c1)CCN3C(=O)CC2	19	96*	15	-11	-4	6	19	5	3
COc1cccc(CC(=O)OC(C)C(=O)Nc2ncc(Cl)cc2Cl)c1 (centres undefined)	10	25	-2	1	-8	-15	/	/	/
COc1cc(C)c(C)cc1S(=O)(=O)N1CCN(Cc2ccccc2)CC1	-4	50	-42	52	-28	14	18	-4	14
O=C(NCCCN1CCOCC1)c1ccccc1	-13	61*	0	-4	-9	11	29	13	3
CCNC(=O)N1CCN(CCCC(c2ccc(F)cc2)c2ccc(F)cc2)CC1	16	15	18	-7	8	/	/	/	/
CCCc1cc(=O)oc2cc(C)cc(OCC(=O)Nc3ccccn3)c12	-30	9	-3	0	3	-13	/	/	/
CCOC(=O)C1CCCN(C2CCN(Cc3nc(Cc4ccccc4)no3)CC2)C1 (centres undefined)	-12	50	29	-5	6	26	23	10	-29
COCCCN(C(=O)c1cc(Cl)nc2ccccc12)c1c(N)n(Cc2ccccc2)c(=O)[nH]c1=O	3	-10	-5	/	8	/	/	/	/
COc1cc(CNCc2ccccn2)ccc1OCC(=O)NC1CCCCC1	-1	68*	2	1	4	23	9	-12	-7
COc1cc(OC)cc(-c2cc3nc(C)c(CCC(=O)NC(C)CCc4ccco4)c(C)n3n2)c1 (centres undefined)	16	21	22	-12	7	48	/	/	/
Cc1c(C)c2c(OCC(=O)N3CCC[C@H]3C(=O)O)cc3c(c2oc1=O)CCC(C)(C)O3	2	7	21	-13	5	14	/	/	/
O=C(Nc1cccc(C(=O)N2CCOCC2)c1)c1cccnc1	-1	-2	9	-16	-11	-8	/	/	/
COc1ccc(N(C)S(=O)(=O)c2cccc(C(=O)N3CCN(c4cccc(C)c4C)CC3)c2)cc1	/	7	/	/	/	/	/	/	/
Cc1ccc(N2CC(C)Cn3c2nc2c3c(=O)n(CC(=O)OCc3ccccc3)c(=O)n2C)cc1C (centres undefined)	19	57*	-18	33	-6	1	38	17	-37
Cc1cc(C(=O)CSc2nnc(-c3ccccc3)n2-c2ccccc2)c(C)n1-c1ncn[nH]1	2	8	-1	-11	-13	1	/	/	/

High-throughput results as filed in PubChem BioAssay.
